The source of these data is PubChem BioAssay AID1445 (SRMLSC, 2008).

Structures are written as SMILES. In all, about 220,000 compounds went through this assay and about 910 (0.41%) were called active.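 How the source made its calls: active means primary inhibition above the hit cutoff, then over 50% inhibition at one or more dose response concentrations (cut at about 23% in these data, passing the limit was not always enough); inconclusive means conflicting primary data, or primary hits not chosen for dose response; inactive means low primary inhibition, or under 50% at every dose.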 The full list was thinned out, with actives kept by preference. Potency and affinity values are given separately.

The target of the assay is Aminopeptidase N (Plasmodium falciparum (isolate 3D7)) (UniProt O96935). Kind of assay: P. falciparum M1AAP inhibitors, biochemical, fluorogenic H-Leu-NHMec substrate, 1536-well (AID 1445).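 Further: plate controls were DMSO full reaction for no effect and no enzyme background for full effect.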 The note with it: recombinant M1AAP, H-Leu-NHMec fluorogenic kinetic assay; at 30 µM, active compounds read high unless noted.
Sequence of Aminopeptidase N (Plasmodium falciparum (isolate 3D7)) (O96935 whole entry, looked up): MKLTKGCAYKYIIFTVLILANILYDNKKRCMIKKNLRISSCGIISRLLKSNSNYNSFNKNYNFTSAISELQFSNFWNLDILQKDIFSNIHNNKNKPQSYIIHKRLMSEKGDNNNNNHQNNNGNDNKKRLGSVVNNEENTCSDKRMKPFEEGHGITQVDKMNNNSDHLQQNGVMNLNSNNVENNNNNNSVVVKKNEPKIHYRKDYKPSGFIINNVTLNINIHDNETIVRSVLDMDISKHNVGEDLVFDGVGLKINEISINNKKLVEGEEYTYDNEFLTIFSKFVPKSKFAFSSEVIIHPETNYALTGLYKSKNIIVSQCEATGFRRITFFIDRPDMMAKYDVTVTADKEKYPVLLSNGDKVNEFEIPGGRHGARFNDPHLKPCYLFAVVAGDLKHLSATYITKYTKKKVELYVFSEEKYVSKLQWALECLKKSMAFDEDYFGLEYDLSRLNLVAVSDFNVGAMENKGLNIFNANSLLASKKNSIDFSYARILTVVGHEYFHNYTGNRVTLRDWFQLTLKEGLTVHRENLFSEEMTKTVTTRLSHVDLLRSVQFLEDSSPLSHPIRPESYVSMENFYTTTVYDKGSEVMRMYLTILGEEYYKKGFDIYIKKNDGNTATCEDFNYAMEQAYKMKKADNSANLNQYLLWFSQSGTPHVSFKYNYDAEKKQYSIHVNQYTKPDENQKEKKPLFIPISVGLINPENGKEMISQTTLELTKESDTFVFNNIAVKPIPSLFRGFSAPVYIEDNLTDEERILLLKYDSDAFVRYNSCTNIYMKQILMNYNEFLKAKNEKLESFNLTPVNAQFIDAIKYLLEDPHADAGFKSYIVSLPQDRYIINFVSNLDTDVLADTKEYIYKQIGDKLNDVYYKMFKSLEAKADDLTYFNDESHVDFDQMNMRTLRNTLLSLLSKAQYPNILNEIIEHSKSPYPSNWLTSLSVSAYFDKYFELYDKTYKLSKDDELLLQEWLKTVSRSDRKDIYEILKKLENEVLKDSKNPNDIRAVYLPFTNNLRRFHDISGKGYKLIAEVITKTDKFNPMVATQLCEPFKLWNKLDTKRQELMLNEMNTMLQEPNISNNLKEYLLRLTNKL
For the molecule `O=C(NCCc1nc2ccccc2[nH]1)c1ccco1`, the inhibition (as a rule, the change of the read-out against control, counted positive when it falls) was -3.58% (inactive).

With `CCOC(=O)COc1cc2oc(=O)cc(C)c2cc1[N+](=O)[O-]`, the inhibition was 1.36% (inactive). The same measure for `C=CCOc1ccc(/C=C2\SC(=S)N(N3CCOCC3)C2=O)cc1`: -2.77% (inactive); for `CCc1cccc(CC)c1NC(=O)COn1nnc2ccc(C(F)(F)F)cc21`: -1.32% (inactive).

Take `COc1cccc(-n2c(C)cc(/C=C3/C(=N)N4C(=NC3=O)SN=C4S(C)(=O)=O)c2C)c1`: the inhibition was 16.2% (inactive). Take `Cc1ccc(-c2csc(NC(=O)CSc3nc4ccccc4[nH]3)n2)cc1`: the inhibition was 7.06% (inactive).

Consider `S=C(NCCCn1ccnc1)NC1CCCCC1`, for which the inhibition is 6.56% (inactive). Take `CCc1cc2c(=O)c(-c3nc4ccccc4n3C)c(COCC(=O)O)oc2cc1O`: the inhibition was 6.97% (inactive). Next, `Cc1nnc2n1NC(c1ccc(Cl)cc1)C(C(=O)N(C)C1CCCCC1)S2` (centres undefined): 14.7% (inactive); `c1ccc(Nc2nc(N3CCCCC3)nc(N3CCCCC3)n2)cc1`: 2.1% (inactive); `CC(C)C[C@H](NC(=O)c1nc[nH]c1C(=O)N1CCN(C(=O)OC(C)(C)C)CC1)C(=O)OC(C)(C)C`: 14.4% (inactive). The same measure for `CC1=C(C#N)C(=O)NC(=O)/C1=C\c1ccc(-c2ccc(C)cc2[N+](=O)[O-])o1`: 20.8% (inactive); for `O=C(Cn1cncn1)N/N=C/c1ccncc1`: -2.16% (inactive); for `O=C(Nc1ccc2ncccc2c1)c1ccccc1Cl`: 16.8% (inactive). With `Cc1[nH]c2ccccc2c1CCNC(=O)CCC(=O)c1ccccc1`, the inhibition was 0.77% (inactive).

As to `O=S(=O)(Cc1ccccc1)Nc1ccc(Br)cn1`, the inhibition is 1.35% (inactive). As to `CN(C)S(=O)(=O)c1ccc(N2CCOCC2)nc1`, the inhibition was 8.35% (inactive).

Turning to `CCOC(=O)CSc1nnc(Cc2ccccc2)n1CC1CCCO1` (centres undefined), the inhibition is 4.73% (inactive).

As for `COc1ccc(C2=C/C(=C\c3ccc(OC(C)=O)cc3)C(=O)O2)cc1`, the inhibition is -2.13% (inactive).

For `O=c1cc(/N=C/c2coc3cc(Br)ccc3c2=O)[nH]c(=S)[nH]1`, the inhibition is 18.8% (inactive). The same measure for `O=C(Nc1ccc(N2CCN(C(=O)c3ccc(Cl)cc3)CC2)cc1)c1cccnc1`: 3.47% (inactive).

For the molecule `O=C(/C=C\c1ccccc1OC(=O)c1ccccc1F)c1cc2ccccc2o1`, the inhibition was 6.93% (inactive). The same measure for `COC(=O)CC[C@@H](C(=O)O)N1C(=O)c2ccccc2C1=O`: 1.27% (inactive). The same measure for `CCOCCCNS(=O)(=O)c1ccc(OC)c(Cl)c1Cl`: -1.01% (inactive); for `CC1=CCC2C(=O)N(c3ccc(S(N)(=O)=O)cc3)C(=O)C2C1` (centres undefined): 2.35% (inactive). As to `CCOc1nonc1C(=N)/C(C(C)=O)=C(\C)O`, the inhibition is -1.51% (inactive). The same measure for `Cc1cc(/C=C2/C(=N)N3C(=NC2=O)SN=C3S(C)(=O)=O)c(C)n1-c1ccccc1F`: 8.82% (inactive).

As to `COCCNC(=O)c1cc2c(=O)n3cccc(C)c3nc2n(Cc2ccncc2)c1=N`, the inhibition is 30.2% (inactive).

For `O=C(NCc1ccccc1Cl)C1CCCN(S(=O)(=O)c2cnc[nH]2)C1` (centres undefined), the inhibition was 4.7% (inactive). Next, `C1CCN(c2nc3nonc3nc2NCC2CCOCC2)CC1`: 7.54% (inactive). The same measure for `COc1ccc(-n2cnnc2SCC(=O)Nc2cc(S(=O)(=O)N3CCCCC3)ccc2C)cc1`: 3.33% (inactive). The same measure for `CC1(C)CC(=O)C(/C=N/n2c(C(F)(F)F)nc3ccccc3c2=O)=C(O)C1`: 27.5% (active); for `CCOP(=O)(OCC)c1nc(-c2cccc3ccccc23)oc1NCc1ccc(OC)cc1`: 16.1% (inactive). In the case of `COc1ccc(C2CC(=O)C(C=NCCN3CCN(C(=S)Nc4ccccc4)CC3)=C(O)C2)cc1OC` (centres undefined), the inhibition was 12.8% (inactive).

Regarding `CCNc1nc(Cl)nc(-c2cn(-c3ccccc3)c3ccccc23)n1`, the inhibition is -7.96% (inactive). Next, `Cc1ccc(N2C(=O)c3ccccc3C2=O)cc1C`: 2.18% (inactive). Next, `CCC(=O)Oc1oc(-c2ccccc2)nc1C=Nc1ccc(C)cc1`: 1.55% (inactive). The same measure for `COc1ccc(CCNC(=O)COC(=O)c2ccc(N3CCCC3=O)cc2)cc1`: -2.72% (inactive); for `COc1ccc(-c2cc(-c3cccnc3)c(C#N)c(N)n2)cc1`: 11.1% (inactive).

In the case of `C/C(=N\NC(=O)c1ccc(-c2ccccc2)cc1)C1C(=O)c2ccccc2C1=O`, the inhibition is -1.49% (inactive). Consider `O=C(CN(c1ccccn1)S(=O)(=O)c1ccccc1)Nc1ccccc1`, for which the inhibition is -0.68% (inactive).

As for `CCN1C(=O)c2cccc3c(S(=O)(=O)Nc4ccccc4)ccc1c23`, the inhibition was 6.99% (inactive). The same measure for `COc1ccc(N)cc1C#N`: 2.91% (inactive); for `Cc1cc(Cl)ccc1OCCCC(=O)NN`: 2.87% (inactive). The same measure for `CCc1c(C)c2ccc(OCC(=O)N(C)C)c(C)c2oc1=O`: 0.38% (inactive); for `COc1ccc(C)cc1NC(=O)c1cc2ccccc2o1`: -2.39% (inactive); for `CCC(C)Sc1nc2c(c(=O)n1C)SC(C)C2` (centres undefined): 23.5% (active). The same measure for `COc1cc(/C=N/Nc2nc3ccccc3s2)cc([N+](=O)[O-])c1O`: 32.1% (inactive); for `CCc1nc2sc3c(c2c(=O)n1N)CC(C)(C)OC3`: -0.3% (inactive); for `CN(C(=O)c1cc2n(n1)C(C(F)(F)F)CC(c1ccco1)N2)c1ccccc1` (centres undefined): 2.19% (inactive).

With `Cc1ccc(-c2cc3ncc(C#N)c(N)n3n2)cc1`, the inhibition is 6.77% (inactive). Next, `COc1cc(/C=C2\SC(=Nc3ccccc3)N(CCc3c[nH]c4ccccc34)C2=O)ccc1OC(C)C(=O)O` (centres undefined): 16.3% (inactive); `COc1ccc2c(c1)OC13CCCCC1C2C(C(=O)c1ccccc1)C(=O)N3` (centres undefined): -8.77% (inactive); `CCOC(=O)N1CCN(C(=O)COc2ccccc2Cl)CC1`: 4.17% (inactive). The same measure for `O=C(O)c1c2c(nc3ccc(S(=O)(=O)N4CCC(C(=O)N5CCCCC5)CC4)cc13)CCCC2`: 4.87% (inactive); for `COc1ccc(-c2nnc(SCC(=O)Nc3ccccc3)n2C)cc1`: 0.31% (inactive). Next, `Cc1cc(SCC(=O)N/N=C/c2ccc(O)c(O)c2O)c(C)cc1Br`: 39% (inactive); `O=C(/C=C/c1ccccc1Cl)N(Cc1ccccc1)C1CCS(=O)(=O)C1` (centres undefined): 0.49% (inactive). As for `COc1cccc(-n2c(SCC(=O)NCc3ccco3)nnc2-c2c[nH]c3ccccc23)c1`, the inhibition is 16.4% (inactive). The same measure for `COC(=O)c1ccc(S(=O)(=O)N2CCCN(Cc3ccccc3)CC2)n1C`: -2.02% (inactive); for `Cc1ccc(-n2c(SCC(=O)NCC3CCCO3)nc3c(c2=O)SCC3)cc1` (centres undefined): 4.19% (inactive). On to `CCn1cc(S(=O)(=O)Nc2ccccc2C(F)(F)F)cn1`, for which the inhibition was -0.46% (inactive). Next, `CN(Cc1cnccn1)Cc1nc(Cc2cccc(F)c2)no1`: 2.76% (inactive). As to `CCOC(=O)COc1ccc(/C=C/[N+](=O)[O-])c(OCC(=O)OCC)c1`, the inhibition was 1.07% (inactive).

`O=C(CSc1nnc(CNc2ccc(Cl)cc2)o1)Nc1nc2ccccc2s1`: the inhibition was -13% (inactive).

Regarding `COc1ccc(C2C(C(=O)OCC(=O)N3CCCCC3)CCC(=O)N2c2ccc(OC)cc2)cc1` (centres undefined), the inhibition was 0.13% (inactive). On to `CCn1c(SCC(=O)N2CCCC2)nnc1-c1ccc(S(=O)(=O)N2CCCCCC2)cc1`, for which the inhibition is 17.8% (inactive). The same measure for `COc1ccc2[nH]cc(CCN=C3SCC(=O)N3C)c2c1`: -3.56% (inactive); for `CCOc1ccc(S(=O)(=O)Nc2cc(OC)ccc2OC)cc1`: 4.04% (inactive).

As for `O=C(CSc1nnc(CCCN2C(=O)c3cccc4cccc(c34)C2=O)n1-c1ccccc1)N1CCCCC1`, the inhibition was 3.42% (inactive). The same measure for `CCCCC(CC)CNC(=O)C1CCCN(S(=O)(=O)c2cnc[nH]2)C1` (centres undefined): 24.2% (active). Next, `COc1ccc(Oc2cc(C)c3cccc(C)c3n2)cc1`: -2.89% (inactive); `COc1ccc(CC(NC(C)=O)C(=O)NC2CCN(c3c(Cc4ccccc4)c(C)nc4ncnn34)CC2)c(OC)c1` (centres undefined): -2.17% (inactive); `COC(=O)c1sccc1S(=O)(=O)Nc1ccc(S(N)(=O)=O)cc1`: 2.58% (inactive). With `O=C(O)c1ccccc1C(=O)NNc1cccc(Cl)n1`, the inhibition was 0.28% (inactive).

Consider `NS(=O)(=O)c1cccc(NC(=O)COC(=O)CC2CC3CCC2C3)c1` (centres undefined), for which the inhibition is -2.75% (inactive). Next, `CC1=NN(c2ccccc2)C(=O)C1C(=O)c1ccccc1` (centres undefined): 14.1% (inactive); `O=[N+]([O-])c1ccc(-c2ccc(/C=N/c3c(-c4ccco4)nc4ccccn34)o2)c(Cl)c1`: 8.98% (inactive). As to `CCCCCN(C(=O)NC(=O)Nc1ccccc1C)S(=O)(=O)c1ccccc1`, the inhibition is -0.93% (inactive).

As to `CCc1ccc(C(=O)CN2C(=O)NC(C)(CCc3ccccc3)C2=O)cc1` (centres undefined), the inhibition was 0.01% (inactive). For the molecule `S=c1[nH]nc(-c2cccnc2)n1/N=C/C=C/c1ccccc1`, the inhibition is 10.4% (inactive). Next, `CC(=O)CSc1nc(-c2cccs2)c(C#N)c(=O)[nH]1`: 7.78% (inactive); `COC(=O)c1cc(=O)n(Cc2ccc3c(c2)OCO3)c(=Nc2ccccc2)s1`: 26.5% (active). Next, `CCOc1ccc(N2CC(=O)N/C2=N\c2nc(C)cc(C)n2)cc1`: 0.69% (inactive). Next, `Cc1[nH]n(-c2ccccc2)c(=O)c1N=Nc1ccccc1`: 4.86% (inactive). On to `CC1(c2ccc(OC(F)F)cc2)NC(=O)N(CC(=O)Nc2ccc3c(c2)OCO3)C1=O` (centres undefined), for which the inhibition is 22.2% (inactive). `Cc1nn(-c2ccccc2)c(Cl)c1/C=N/Nc1nnc(C)c(=O)[nH]1`: the inhibition was -2.22% (inactive). Next, `CN1CCN(Cc2oc(CO)cc(=O)c2O)CC1`: -1.32% (inactive). On to `CCCCN(CC)S(=O)(=O)c1ccc2c(c1)CCCN2C(C)=O`, for which the inhibition was -2.36% (inactive).

On to `CCn1c(COc2ccc(=O)n(-c3ccccc3)n2)nnc1SCc1ccccc1`, for which the inhibition is 1.85% (inactive). The same measure for `CC1(CC(=O)N/N=C/c2cc3c(cc2Br)OCO3)OCCO1`: 9.79% (inactive). The same measure for `Cc1nc(N)sc1C(=O)OCC(C)C`: -4.36% (inactive). The same measure for `Cc1cc(C)n(CC(=O)N/N=C/c2ccc([N+](=O)[O-])s2)n1`: 13.2% (inactive); for `NC(CC(=O)O)c1ccc(F)cc1` (centres undefined): 0.38% (inactive).
